In ChEMBL document CHEMBL4513216, “Probing the Open Global Health Chemical Diversity Library for Multistage-Active Starting Points for Next-Generation Antimalarials” (ACS Infect Dis, 2020):
The campaign covered roughly 69,000 compounds. About 8,600 (12%) showed an effect of 50% or more. Shown is part of a subset that was picked to be rich in strong results.

These compounds were tested on Plasmodium berghei (assay: Screen against P. berghei liver stage (PbLuc), transformed with Luciferase, at 10uM). Conditions: tested at 10 uM.
Format: functional, HepG2

**Q.** For `COCCOC(=O)N1CCn2nc(CN(C)Cc3nccs3)cc2C1`, which INHIBITION is on record?
**A.** 36.7%

**Q.** Which INHIBITION does the source give for `COC(=O)c1cccc(S(=O)(=O)NC(=O)COC2CCCCC2)c1` here?
**A.** 38.8%

**Q.** With `O=C(COC1CCCC1)NCc1ccc(O)c(F)c1` as the compound, how does the INHIBITION read?
**A.** -16.4%

**Q.** With `CCc1ccc(CN2CC[C@H]3C[C@H](c4nnc(C)[nH]4)O[C@@H]3C2)o1` as the compound, how does the INHIBITION read?
**A.** -11.5%

**Q.** `Cc1cc(F)ccc1S(=O)(=O)NCC(O)c1cccn1C` (stereo not given) was tested. Which INHIBITION did it give?
**A.** -1.99%

**Q.** `CCSCCOC(=O)CCCc1ccc2c(c1)CC(=O)N2` was tested. Which INHIBITION did it give?
**A.** 54.9%

**Q.** With `O=C(Cc1ccsc1)N1C[C@H]2CCC[C@@]2(COCc2ccccn2)C1` as the compound, how does the INHIBITION read?
**A.** 63.8%

**Q.** Which INHIBITION does the source give for `CC1=CC[C@@H]2CN(C(=O)c3ccc(-c4cc[nH]n4)cc3)C[C@@H]2C1` here?
**A.** -37.1%

**Q.** With `Cc1noc(C)c1CNCC1CNc2ccnn2C1` (stereo not given) as the compound, how does the INHIBITION read?
**A.** 39.3%

**Q.** How did the INHIBITION turn out when `Brc1cccc(-c2noc(C3COCCO3)n2)c1` (stereo not given) was run?
**A.** -99.3%

**Q.** `O=c1[nH]nc2c(N3CCOCC3)nccn12` was tested. Which INHIBITION did it give?
**A.** 56.5%

**Q.** `COCC(=O)Nc1ccc(Sc2nncn2C)c(Cl)c1` was tested. Which INHIBITION did it give?
**A.** 31.7%

**Q.** With `COCC(=O)N1CCN(CCn2cccn2)c2nc(C)ccc2C1` as the compound, how does the INHIBITION read?
**A.** 21.4%

**Q.** `O=C(NCCOc1ccc2c(c1)OCO2)N1CCCC(CO)C1` (stereo not given) was tested. Which INHIBITION did it give?
**A.** -27.8%

**Q.** Which INHIBITION does the source give for `CN(C)C(=O)CN1C(=O)[C@@H]2CC[C@H]1CN(Cc1ccccc1C#N)C2` here?
**A.** 23.9%

**Q.** Which INHIBITION does the source give for `CC(C)(C)c1noc(CCC(=O)N2CCN(Cc3ccco3)CC2)n1` here?
**A.** 19.9%

**Q.** `CSc1ccc(S(=O)(=O)N2CCCCC2CCNC(C)=O)cc1` (stereo not given) was tested. Which INHIBITION did it give?
**A.** 11.8%

**Q.** For `CCc1nc(C2CCCN2C(=O)CCCn2cncn2)no1` (stereo not given), which INHIBITION is on record?
**A.** -59.4%

**Q.** Which INHIBITION does the source give for `CC(C)N(C)C(=O)c1ccc(CNc2cncc(Cl)n2)cc1` here?
**A.** 32.9%

**Q.** How did the INHIBITION turn out when `O=C(Nc1nccs1)C1CCCN1Cc1ccccn1` (stereo not given) was run?
**A.** 87.6%

**Q.** How did the INHIBITION turn out when `CCn1cc2c(n1)CN(Cc1cnn(C)c1)CC2COCC1CC1` (stereo not given) was run?
**A.** 63.7%

**Q.** Which INHIBITION does the source give for `O=C(NCC1CC1)c1cc2c(s1)CCN2c1ncccn1` here?
**A.** 75.6%

**Q.** With `CC(c1ccc(Cl)cc1)N1CCN(CCS(C)(=O)=O)CC1` (stereo not given) as the compound, how does the INHIBITION read?
**A.** 48.5%

**Q.** `COc1ccc(CN(Cc2cn(C)nc2C)CC2CCCO2)c(OC)c1` (stereo not given) was tested. Which INHIBITION did it give?
**A.** 21.9%

**Q.** How did the INHIBITION turn out when `O=C1[C@H]2CN(C3CCOC3)C[C@H]2CN1c1ccccc1` (stereo not given in full) was run?
**A.** 10.5%

**Q.** For `CCNC(=O)c1ccoc1CN1c2ccccc2CC1C` (stereo not given), which INHIBITION is on record?
**A.** -3.19%

**Q.** How did the INHIBITION turn out when `O=S(=O)(C1CC1)N1CCc2c(CN3CCOCC3)cncc2C1` was run?
**A.** 12.6%

**Q.** `COCc1noc(-c2ccc(N(C)Cc3cc(C)no3)nc2)n1` was tested. Which INHIBITION did it give?
**A.** 33.5%

**Q.** `COCc1noc(Cc2c(C)nn(C)c2C)n1` was tested. Which INHIBITION did it give?
**A.** 28.5%

**Q.** Which INHIBITION does the source give for `CC(=O)c1cccc(OCCCC(=O)N(C)Cc2cccc(O)c2)c1` here?
**A.** 23.5%

**Q.** `Cc1ccc(CN2CCc3ncnc(-c4ccoc4)c3CC2)o1` was tested. Which INHIBITION did it give?
**A.** -8.28%

**Q.** With `O=C1NCC[C@]12CN(Cc1cccnc1)C[C@H]2c1ccccc1` as the compound, how does the INHIBITION read?
**A.** -3.77%

**Q.** Which INHIBITION does the source give for `Cc1cc(C(=O)Nc2ccc(OCCN3CCN(C)CC3)cc2)[nH]n1` here?
**A.** -49.9%

**Q.** How did the INHIBITION turn out when `CC(C)n1ccc(-c2cc(C(=O)N3CCN(C)CC3)c3ccccn23)n1` was run?
**A.** 16.9%

**Q.** Which INHIBITION does the source give for `O=C(NCC1CCOCC1)[C@@H]1CC[C@@H]2[C@@H](CCN2Cc2ccncc2)O1` here?
**A.** -54.7%

**Q.** `CCSc1ccccc1C(=O)NCC1CCN(Cc2ccsc2)CC1` was tested. Which INHIBITION did it give?
**A.** 13.6%

**Q.** Which INHIBITION does the source give for `CNC(=O)c1n[nH]c2c1C(c1cccc3nsnc13)CC(=O)N2` (stereo not given) here?
**A.** 46.9%

**Q.** `COC(CNC(=O)C1CCN(S(C)(=O)=O)CC1)c1ccc(C)s1` (stereo not given) was tested. Which INHIBITION did it give?
**A.** 36.8%

**Q.** With `c1coc(-c2nc(CN3CCCC(Cn4cncn4)C3)cs2)c1` (stereo not given) as the compound, how does the INHIBITION read?
**A.** 16.8%

**Q.** For `NC(=O)c1cc2c(nc1N)CCN(C(=O)C1CCCCC1)C2`, which INHIBITION is on record?
**A.** 62.9%

**Q.** For `Cc1ccoc1C(=O)NC1CCN(Cc2csc3c(F)cccc23)CC1`, which INHIBITION is on record?
**A.** 87.4%

**Q.** For `COC1CCN(C(=O)Cc2csc(-c3ccc(F)cc3)n2)CC1`, which INHIBITION is on record?
**A.** -7.35%

**Q.** Which INHIBITION does the source give for `CS(=O)(=O)CCOCCNc1ccc(Br)cn1` here?
**A.** -3.08%

**Q.** Which INHIBITION does the source give for `CCC(C)N(Cc1sccc1C)C(=O)c1cnc[nH]1` (stereo not given) here?
**A.** 9.41%

**Q.** How did the INHIBITION turn out when `COc1ccc2c(c1)OC1(CCN(Cc3cccc(C)c3)CC1)CC2=O` was run?
**A.** 37.2%

**Q.** `CN1C(=O)CC(c2ccccc2)C12CCN(CC1CC1)CC2` (stereo not given) was tested. Which INHIBITION did it give?
**A.** -40.5%

**Q.** Which INHIBITION does the source give for `CC(c1cccnc1)N1CCN(CCO)CC1` (stereo not given) here?
**A.** 60%

**Q.** Which INHIBITION does the source give for `COCCn1cncc1CN1CCCC(C)(c2ccccc2)C1` (stereo not given) here?
**A.** 30.1%

**Q.** `Cc1cc(C(=O)N2CC[C@H]3[C@H]2CCN3S(C)(=O)=O)c(C)o1` was tested. Which INHIBITION did it give?
**A.** 39.4%

**Q.** `CC(=O)NC(=O)C1(CCCc2ccncc2)CCN1` (stereo not given) was tested. Which INHIBITION did it give?
**A.** 12.3%

**Q.** Which INHIBITION does the source give for `Cn1cccc1C(=O)N1C[C@@H]2C[C@@H](c3nnc(C4CC4)o3)O[C@@H]2C1` here?
**A.** 43.9%

**Q.** For `CCOCc1nc2c(c(NC(CC)c3cccnc3)n1)CCNCC2` (stereo not given), which INHIBITION is on record?
**A.** 53.5%

**Q.** For `Cc1noc(C)c1CN1C[C@@H]2COC[C@H](C(=O)N3CCOCC3)[C@@H]2C1`, which INHIBITION is on record?
**A.** 13.6%

**Q.** How did the INHIBITION turn out when `CC(C)(C)c1nc(CN2CCCC2Cn2cccn2)no1` (stereo not given) was run?
**A.** 60.5%

**Q.** For `CSC1=Nc2c(cnn2-c2ccc(C)cc2)C2=NCCCN12`, which INHIBITION is on record?
**A.** 69.8%
